{
  "source": "PubChem BioAssay (EPA / NIEHS)",
  "note": "Calls of active or inactive are those of the source. How the source made its calls: active means hit-call score of the fitted dose curve at least 0.9, where 1 is the maximum; inactive means score below 0.9.",
  "data": [
    {"target": "Estrogen receptor (Homo sapiens) (UniProt P03372)", "sequence (P03372 whole entry, looked up)": "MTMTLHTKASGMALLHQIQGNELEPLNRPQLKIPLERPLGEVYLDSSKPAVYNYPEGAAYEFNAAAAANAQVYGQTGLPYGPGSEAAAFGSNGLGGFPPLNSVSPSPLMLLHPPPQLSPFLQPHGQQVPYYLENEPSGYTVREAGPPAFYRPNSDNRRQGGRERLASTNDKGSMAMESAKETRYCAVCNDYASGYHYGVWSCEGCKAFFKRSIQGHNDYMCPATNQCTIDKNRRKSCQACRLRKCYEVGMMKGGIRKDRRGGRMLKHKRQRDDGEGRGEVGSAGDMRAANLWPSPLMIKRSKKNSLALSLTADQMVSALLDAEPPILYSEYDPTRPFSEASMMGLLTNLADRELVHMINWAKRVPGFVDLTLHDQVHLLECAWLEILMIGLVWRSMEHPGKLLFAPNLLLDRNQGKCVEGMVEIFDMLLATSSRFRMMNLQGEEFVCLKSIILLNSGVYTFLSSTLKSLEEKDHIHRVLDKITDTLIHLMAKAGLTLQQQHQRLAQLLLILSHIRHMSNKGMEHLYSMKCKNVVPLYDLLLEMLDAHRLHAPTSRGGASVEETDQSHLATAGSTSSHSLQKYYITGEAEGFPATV", "experiment": "OT_ERa_GFPERaERE_0480: Odyssey Thera (OT) 8-hour HeLa Transcription Induction Assay for Estrogen Receptor (AID 2283381)", "procedure": "OT_ERa_GFPERaERE_0480 is a cell-based, single-readout assay that uses HeLa, a human cervix cell line, with measurements taken at 8 hours after chemical dosing in a 384-well plate.OT_ERa_GFPERaERE_0480 is one of one assay component(s) measured or calculated from the OT_ERa_GFPERaERE_0480 assay. It is designed to make measurements of fluorescent protein induction, a form of inducible reporter, as detected with optical microscopy: fluorescence microscopy signals by Microscopy technology.Data from the assay component OT_ERa_GFPERaERE_0480 was analyzed into 1 assay endpoint. This assay endpoint, OT_ERa_EREGFP_0480, was analyzed in the positive analysis fitting direction relative to DMSO as the negative control and baseline of activity. Using a type of inducible reporter, measures of receptor for gain-of-signal activity can be used to understand the reporter gene at the pathway-level as they relate to the gene ESR1. Furthermore, this assay endpoint can be referred to as a primary readout, because the performed assay has only produced 1 assay endpoint. To generalize the intended target to other relatable targets, this assay endpoint is annotated to the nuclear receptor intended target family, where the subfamily is steroidal.\nAll assay endpoints are quantified using high content image analysis algorithms.", "values": [
      {"smiles": "COP(=O)(OC)SCn1c(=O)oc2cc(Cl)cnc21", "outcome": "inactive"},
      {"smiles": "CNC(=O)ON=C(SC)C(=O)N(C)C", "outcome": "inactive"},
      {"smiles": "Cc1cc(C2CC2)nc(Nc2ccccc2)n1", "outcome": "inactive"},
      {"smiles": "COP(=O)(OC)OC(Br)C(Cl)(Cl)Br", "note": "(stereo unspecified)", "outcome": "inactive"},
      {"smiles": "O=[N+]([O-])c1cc(C(F)(F)F)c(Cl)c([N+](=O)[O-])c1Nc1ncc(C(F)(F)F)cc1Cl", "AC50": "17.9 µM (active)"},
      {"smiles": "Nc1c(Cl)cc([N+](=O)[O-])cc1Cl", "outcome": "inactive"},
      {"smiles": "CC[C@H](C)[C@H]1O[C@]2(C=C[C@@H]1C)C[C@@H]1C[C@@H](C/C=C(\\C)[C@@H](O[C@H]3C[C@H](OC)[C@@H](O[C@H]4C[C@H](OC)[C@@H](NC)[C@H](C)O4)[C@H](C)O3)[C@@H](C)/C=C/C=C3\\CO[C@@H]4[C@H](O)C(C)=C[C@@H](C(=O)O1)[C@]34O)O2", "AC50": "17.9 µM (active)"},
      {"smiles": "CCc1cccc(CC)c1N(COC)C(=O)CCl", "outcome": "inactive"},
      {"smiles": "CNC(=O)Oc1cccc2c1OC(C)(C)O2", "outcome": "inactive"},
      {"smiles": "CSc1nc(NC(C)C)nc(NC(C)C)n1", "outcome": "inactive"},
      {"smiles": "CCCCOC(=O)[C@@H](C)Oc1ccc(Oc2ccc(C#N)cc2F)cc1", "outcome": "inactive"}
    ]}
  ]
}
